The target of assay [1] is Bile acid receptor (Homo sapiens) (UniProt Q96RI1). The experiment in a line: ATG_IR1_CIS: Attagene CIS-FACTORIAL HepG2 Assay for human Nuclear Receptor Subfamily 1 Group H Member 4 (NR1H4), IR1 submotif (AID 2282946). The settings on record: IR1 reporter transcription, actives raise or lower the signal. The essentials: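 Fluorescence of capillary-separated, HpaI-digested RT-PCR reporter products gave IR1-element mRNA induction in HepG2 cells 24 h after dosing. Endogenous transcription factors drove the cis-regulated reporters; activity was fitted bidirectionally against DMSO.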
Sequence of Bile acid receptor (Homo sapiens) (Q96RI1 whole entry, looked up): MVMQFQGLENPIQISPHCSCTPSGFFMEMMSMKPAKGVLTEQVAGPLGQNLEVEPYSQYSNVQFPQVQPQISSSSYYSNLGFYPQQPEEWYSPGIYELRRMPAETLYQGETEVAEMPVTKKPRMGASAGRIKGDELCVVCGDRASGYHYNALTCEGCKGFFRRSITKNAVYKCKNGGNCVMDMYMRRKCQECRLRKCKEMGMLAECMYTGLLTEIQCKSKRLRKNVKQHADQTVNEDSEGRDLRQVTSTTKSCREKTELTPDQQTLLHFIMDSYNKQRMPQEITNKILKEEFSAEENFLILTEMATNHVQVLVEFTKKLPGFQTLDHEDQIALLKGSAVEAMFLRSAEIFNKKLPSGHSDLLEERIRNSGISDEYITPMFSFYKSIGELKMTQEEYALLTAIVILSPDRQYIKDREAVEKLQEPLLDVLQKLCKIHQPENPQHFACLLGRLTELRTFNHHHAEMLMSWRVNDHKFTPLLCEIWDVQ

Assay [2] can be described thus: ATG_GRE_CIS: Attagene CIS-FACTORIAL HepG2 Assay for human Glucocorticoid Response Elements (GRE) (AID 2282947). The note with it: HepG2 GRE cis-reporter, Attagene multiplex mRNA; actives raise or lower the signal. In a few lines:
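Read-out: fluorescent reporter-transcript fragments separated by capillary electrophoresis after RT-PCR. Transiently transfected HepG2 cells carrying cis-element-driven reporter units were dosed for 24 h; gain or loss of signal fitted against DMSO control.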

The nature of assay [3]: ATG_ISRE_CIS: Attagene CIS-FACTORIAL HepG2 Assay for human Interferon Regulatory Factor 1 (IRF1) binding to an Interferon-Stimulated Response Element (ISRE) (AID 2282948). The settings on record: HepG2 ISRE cis-reporter (Attagene), mRNA transcription readout; actives raise or lower the signal. The essentials: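 Uses HepG2 liver cells transfected with cis-regulated reporters and measures mRNA 24 h post-dosing through RT-PCR, primer-extension labelling and capillary electrophoresis, with DMSO as negative control.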

Assay [4] is described as follows: ATG_M_32_CIS: Attagene CIS-FACTORIAL HepG2 Assay for M32 Transcription Factor (Internal Marker) (AID 2282949).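 Further: background control marker of the multiplexed CIS panel rather than a real target.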 The settings on record: HepG2 Attagene cis-factorial M32 reporter, mRNA; actives raise or lower the signal. In a few lines:
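Using DMSO as baseline, bidirectional curve fits were applied to reporter mRNA signals. These came from transiently transfected HepG2 cells exposed for 24 h, with RNA analysed by RT-PCR, FAM primer extension, HpaI digestion and CE.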

The nature of assay [5]: ATG_M_06_CIS: Attagene CIS-FACTORIAL HepG2 Assay for M06 Transcription Factor (Internal Marker) (AID 2282950). The note with it: HepG2 Attagene CIS-FACTORIAL M06 internal marker reporter; actives raise or lower the signal. The essentials:
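Read-out is fluorescence of labelled reporter cDNA fragments resolved by capillary electrophoresis after RT-PCR. Cells: HepG2 carrying transfected cis-promoter reporter units, treated 24 h. Gain or loss of signal fitted relative to DMSO.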

Assay [6] addresses Hepatocyte nuclear factor 6 (Homo sapiens) (UniProt Q9UBC0). The assay is described as follows: ATG_HNF6_CIS: Attagene CIS-FACTORIAL HepG2 Assay for human Hepatocyte Nuclear Factor 6 (HNF6) (AID 2282952). The note with it: HepG2 Attagene cis-factorial HNF6 reporter transcription; actives raise or lower the signal. The essentials: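 Endogenous transcription factor activity in human HepG2 liver cells was captured through cis-regulated reporter constructs. After 24 h treatment, reporter mRNA was measured by RT-PCR with capillary electrophoresis, and activity was fitted in both directions relative to DMSO.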

Assay [7] has as its target Heat shock factor protein 1 (Homo sapiens) (UniProt Q00613). The experiment in a line: ATG_HSE_CIS: Attagene CIS-FACTORIAL HepG2 Assay for human Heat Shock Transcription Factor 1 (HSE) (AID 2282953). The settings on record: HepG2 HSE cis-reporter, Attagene RNA transcription; actives raise or lower the signal. In a few lines:
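HepG2, transient MRTU transfection, cis-promoter reporters (endogenous TF activity). 24 h compound. RNA → oligo(dT) RT → PCR → 6-FAM primer extension → HpaI cut → CE. Bidirectional fit vs DMSO.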

The nature of assay [8]: ATG_MRE_CIS: Attagene CIS-FACTORIAL HepG2 Assay for human Metal Responsive Element (MRE) (AID 2282954). The settings on record: HepG2 MRE cis-reporter transcription, Attagene multiplex; actives raise or lower the signal. In a few lines:
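RT-PCR/capillary electrophoresis readout of reporter mRNA, 24 h post-dosing, in HepG2 cells transfected with multiplexed cis-regulated reporter constructs. Gain or loss of signal fitted bidirectionally against DMSO baseline.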

A short description of assay [9]: ATG_PBREM_CIS: Attagene CIS-FACTORIAL HepG2 Assay for human Phenobarbital-responsive Enhancer Module (PBREM) (AID 2282955). The settings on record: HepG2 PBREM cis-reporter, Attagene multiplexed transcription; actives raise or lower the signal. In a few lines:
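Transfected liver-derived HepG2 cells exposed 24 h; PBREM reporter transcript quantified via RT-PCR and capillary electrophoresis, with activity in either direction referenced to DMSO.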

Assay [10] concerns the target Paired box protein Pax-6 (Homo sapiens) (UniProt P26367). The assay is described as follows: ATG_Pax6_CIS: Attagene CIS-FACTORIAL HepG2 Assay for human Paired Box 6 (PAX6) (AID 2282956). The settings on record: HepG2 CIS-FACTORIAL PAX6 reporter transcription, RNA readout; actives raise or lower the signal. The essentials: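 DMSO-referenced bidirectional fits of reporter mRNA fluorescence; HepG2 with transient cis-promoter MRTUs, 24 h post-dose, RT-PCR plus capillary electrophoresis detection.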

Assay [11] in a line: ATG_PXRE_CIS: Attagene CIS-FACTORIAL HepG2 Assay for human Pregnane X Receptor Element (PXRE) (AID 2282957). The note with it: HepG2 Attagene CIS-FACTORIAL PXRE reporter, mRNA; actives raise or lower the signal. The essentials:
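Endogenous transcription factor activity in HepG2 was gauged through induction of reporter mRNA driven by a cis-regulating promoter element, sampled 24 h post-treatment. Activity was fitted in both directions against DMSO negative control.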

Assay [12] can be described thus: ATG_RORE_CIS: Attagene CIS-FACTORIAL HepG2 Assay for human RAR-related Orphan Receptor Element (RORE) (AID 2282959). The settings on record: HepG2 Attagene cis-factorial RORE reporter, mRNA; actives raise or lower the signal. The essentials:
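Transiently transfected HepG2 reporter cells were treated 24 h. Reporter transcripts were detected by RT-PCR and capillary electrophoresis, with bidirectional fitting against DMSO.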

Assay [13] is described as follows: ATG_Sox_CIS: Attagene CIS-FACTORIAL HepG2 Assay for human SRY-box transcription factor (SOX) (AID 2282960). The settings on record: HepG2 Attagene cis-factorial SOX reporter, mRNA; actives raise or lower the signal. The essentials:
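Gain- or loss-of-signal endpoint, fitted bidirectionally with DMSO as negative control. Based on reporter mRNA from transfected HepG2 cells harvested 24 h post-treatment and quantified via RT-PCR and capillary electrophoresis.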

Assay [14] deals with Transcription factor Sp1 (Homo sapiens) (UniProt P08047). The assay is described as follows: ATG_Sp1_CIS: Attagene CIS-FACTORIAL HepG2 Assay for human Specificity Protein 1 (Sp1) (AID 2282961). The settings on record: HepG2 Sp1 cis-reporter transcription, actives raise or lower the signal. The essentials:
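Endpoint reflects endogenous Sp1 transcriptional activity, not an exogenous fusion protein: HepG2 cells with transfected cis-regulated reporters, 24 h dosing, RT-PCR/capillary electrophoresis mRNA read-out, DMSO-normalised bidirectional fit.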

Assay [15] in a line: ATG_SREBP_CIS: Attagene CIS-FACTORIAL HepG2 Assay for human Sterol Regulatory Element Binding (SREBP) (AID 2282962). The settings on record: HepG2 Attagene cis-factorial SREBP reporter, mRNA; actives raise or lower the signal. The essentials:
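In this cis-format assay, HepG2 liver cells express reporters controlled by promoter elements responsive to native transcription factors. Exposure lasts 24 h; reporter mRNA fluorescence from capillary electrophoresis gives the signal, fitted bidirectionally against DMSO.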

In assay [16] the target is Signal transducer and activator of transcription 3 (Homo sapiens) (UniProt P40763). The experiment in a line: ATG_STAT3_CIS: Attagene CIS-FACTORIAL HepG2 Assay for human Signal Transducer and Activator of Transcription 3 (STAT3) (AID 2282963). The note with it: HepG2, Attagene cis-factorial STAT3 reporter transcription; actives raise or lower the signal. The essentials: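 Readout: fluorescent reporter mRNA fragments resolved by capillary electrophoresis. Setup: HepG2 transfected with MRTUs reporting endogenous transcription-factor activity, dosed 24 h. Gain or loss of signal fitted bidirectionally against DMSO control.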
Sequence of Signal transducer and activator of transcription 3 (Homo sapiens) (P40763 whole entry, looked up, the tested form may be a part): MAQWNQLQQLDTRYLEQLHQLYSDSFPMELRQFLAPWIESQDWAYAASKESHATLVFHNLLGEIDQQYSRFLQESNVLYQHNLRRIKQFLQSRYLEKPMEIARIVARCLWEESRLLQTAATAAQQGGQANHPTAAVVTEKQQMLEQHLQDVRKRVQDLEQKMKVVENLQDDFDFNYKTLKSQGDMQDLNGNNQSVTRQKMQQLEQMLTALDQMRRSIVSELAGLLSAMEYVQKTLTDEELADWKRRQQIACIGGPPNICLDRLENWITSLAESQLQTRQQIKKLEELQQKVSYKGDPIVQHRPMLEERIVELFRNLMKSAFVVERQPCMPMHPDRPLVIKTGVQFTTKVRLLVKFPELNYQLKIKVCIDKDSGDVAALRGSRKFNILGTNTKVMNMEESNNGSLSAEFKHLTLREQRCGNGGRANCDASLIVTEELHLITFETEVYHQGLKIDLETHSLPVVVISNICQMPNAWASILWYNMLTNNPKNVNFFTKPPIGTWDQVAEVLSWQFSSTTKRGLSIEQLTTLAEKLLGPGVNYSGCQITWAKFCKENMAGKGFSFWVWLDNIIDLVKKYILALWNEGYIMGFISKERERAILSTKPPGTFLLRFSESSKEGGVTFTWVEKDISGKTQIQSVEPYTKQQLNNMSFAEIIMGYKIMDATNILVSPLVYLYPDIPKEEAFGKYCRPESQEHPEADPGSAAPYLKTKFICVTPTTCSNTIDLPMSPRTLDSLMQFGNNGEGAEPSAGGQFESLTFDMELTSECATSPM

Assay [17] is described as follows: ATG_TA_CIS: Attagene CIS-FACTORIAL HepG2 Assay for human TA Basal Promoter (AID 2282964). The note with it: HepG2 Attagene CIS-factorial TA basal promoter reporter; actives raise or lower the signal. The essentials:
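Read-out: fluorescent reporter-transcript fragments resolved by capillary electrophoresis after RT-PCR and HpaI digestion. Source: HepG2 cells carrying transiently transfected multi-reporter cis constructs, treated 24 h. Endpoint fitted bidirectionally relative to DMSO.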

Assay [18] in a line: ATG_TCF_b_cat_CIS: Attagene CIS-FACTORIAL HepG2 Assay for human T-Cell-Factor with beta-catenin (TCF/b-cat) (AID 2282965). The settings on record: HepG2 TCF/beta-catenin cis-reporter transcription, actives raise or lower the signal. The essentials: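 HepG2, transient MRTU transfection, cis-element-driven reporters (endogenous TFs). 24 h compound exposure. Readout: reporter mRNA by RT-PCR + 6-FAM primer extension, HpaI digest, capillary electrophoresis. Gain/loss fit vs DMSO baseline.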

Assay [19] addresses Hypoxia-inducible factor 1-alpha (Homo sapiens) (UniProt Q16665). The experiment in a line: ATG_HIF1a_CIS: Attagene CIS-FACTORIAL HepG2 Assay for human Hypoxia Inducible Factor 1 (HIF1A) (AID 2282951). The note with it: HepG2 Attagene cis-factorial HIF1a reporter transcription; actives raise or lower the signal. The essentials: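 Dosed 24 h, transfected HepG2 cells yielded total RNA whose reporter transcripts were RT-PCR-amplified and sized by capillary electrophoresis using fluorescent labelling; DMSO defined baseline, with gain and loss of signal both fitted.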

Assay [20] is described as follows: ATG_PPRE_CIS: Attagene CIS-FACTORIAL HepG2 Assay for human Peroxisome Proliferator-activated Response Element (PPRE) (AID 2282958). The note with it: HepG2 PPRE cis-element reporter, Attagene transcription factor profiling; actives raise or lower the signal. In a few lines: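 Measured endpoint: PPRE-controlled reporter mRNA, detected by RT-PCR and capillary electrophoresis fluorescence, from transiently transfected HepG2 cells 24 h after dosing. Curves fitted in both directions using DMSO baseline.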

In PubChem BioAssay (EPA / NIEHS) one finds outcome and AC50 data, which are given here for three compounds.

Usually AC50 stands for the midpoint of the concentration-response curve, whichever way the signal moves.

Activity calls are given as the source filed them. How the source made its calls: active means hit-call score of the fitted dose curve at least 0.9, where 1 is the maximum; inactive means score below 0.9.

Sequence of Paired box protein Pax-6 (Homo sapiens) (P26367 whole entry, looked up): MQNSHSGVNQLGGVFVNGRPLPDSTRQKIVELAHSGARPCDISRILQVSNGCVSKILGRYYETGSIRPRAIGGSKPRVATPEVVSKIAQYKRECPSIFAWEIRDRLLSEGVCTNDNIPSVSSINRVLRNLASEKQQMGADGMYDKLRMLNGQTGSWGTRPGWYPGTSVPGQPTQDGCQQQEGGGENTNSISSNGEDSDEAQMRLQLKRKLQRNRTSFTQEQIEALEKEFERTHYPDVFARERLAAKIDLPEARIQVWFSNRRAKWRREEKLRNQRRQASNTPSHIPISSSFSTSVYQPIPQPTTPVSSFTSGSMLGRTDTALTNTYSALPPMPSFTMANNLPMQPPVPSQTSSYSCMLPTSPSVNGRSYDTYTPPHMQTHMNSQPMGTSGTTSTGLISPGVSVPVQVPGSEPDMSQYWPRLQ
Sequence of Transcription factor Sp1 (Homo sapiens) (P08047 whole entry, looked up, the tested form may be a part): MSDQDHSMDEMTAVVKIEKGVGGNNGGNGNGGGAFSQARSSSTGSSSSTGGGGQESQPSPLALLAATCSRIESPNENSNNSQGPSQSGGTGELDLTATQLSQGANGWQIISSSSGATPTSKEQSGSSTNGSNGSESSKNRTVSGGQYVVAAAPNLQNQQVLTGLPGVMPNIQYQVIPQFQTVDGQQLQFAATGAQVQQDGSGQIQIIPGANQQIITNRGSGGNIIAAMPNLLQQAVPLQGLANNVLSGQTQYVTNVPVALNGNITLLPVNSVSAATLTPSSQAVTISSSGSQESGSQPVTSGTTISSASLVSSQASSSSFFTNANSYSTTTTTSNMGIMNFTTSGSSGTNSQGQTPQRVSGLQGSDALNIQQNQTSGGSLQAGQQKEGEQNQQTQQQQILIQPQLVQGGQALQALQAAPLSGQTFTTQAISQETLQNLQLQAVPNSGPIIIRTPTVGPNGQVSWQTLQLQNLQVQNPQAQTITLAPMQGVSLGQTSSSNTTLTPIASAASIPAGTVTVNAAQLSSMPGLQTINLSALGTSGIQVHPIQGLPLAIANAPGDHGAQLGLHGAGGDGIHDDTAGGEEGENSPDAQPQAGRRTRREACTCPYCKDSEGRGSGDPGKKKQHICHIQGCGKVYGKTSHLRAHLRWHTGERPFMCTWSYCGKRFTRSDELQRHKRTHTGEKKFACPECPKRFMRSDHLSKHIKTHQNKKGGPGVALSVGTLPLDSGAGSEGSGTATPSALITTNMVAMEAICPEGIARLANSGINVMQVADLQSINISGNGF
Sequence of Hepatocyte nuclear factor 6 (Homo sapiens) (Q9UBC0 whole entry, looked up): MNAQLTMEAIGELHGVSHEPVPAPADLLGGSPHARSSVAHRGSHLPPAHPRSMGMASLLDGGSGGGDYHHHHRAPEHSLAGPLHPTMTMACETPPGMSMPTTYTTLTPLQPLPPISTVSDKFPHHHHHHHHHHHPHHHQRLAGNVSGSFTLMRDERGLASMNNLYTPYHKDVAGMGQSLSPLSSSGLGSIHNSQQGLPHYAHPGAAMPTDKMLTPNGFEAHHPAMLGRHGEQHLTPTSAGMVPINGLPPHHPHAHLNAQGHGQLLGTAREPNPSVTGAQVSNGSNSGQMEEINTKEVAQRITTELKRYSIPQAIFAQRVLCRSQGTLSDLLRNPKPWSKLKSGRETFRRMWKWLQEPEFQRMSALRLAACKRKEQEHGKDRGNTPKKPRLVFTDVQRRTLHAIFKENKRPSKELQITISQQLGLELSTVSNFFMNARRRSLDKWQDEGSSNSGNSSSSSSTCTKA
Sequence of Hypoxia-inducible factor 1-alpha (Homo sapiens) (Q16665 whole entry, looked up): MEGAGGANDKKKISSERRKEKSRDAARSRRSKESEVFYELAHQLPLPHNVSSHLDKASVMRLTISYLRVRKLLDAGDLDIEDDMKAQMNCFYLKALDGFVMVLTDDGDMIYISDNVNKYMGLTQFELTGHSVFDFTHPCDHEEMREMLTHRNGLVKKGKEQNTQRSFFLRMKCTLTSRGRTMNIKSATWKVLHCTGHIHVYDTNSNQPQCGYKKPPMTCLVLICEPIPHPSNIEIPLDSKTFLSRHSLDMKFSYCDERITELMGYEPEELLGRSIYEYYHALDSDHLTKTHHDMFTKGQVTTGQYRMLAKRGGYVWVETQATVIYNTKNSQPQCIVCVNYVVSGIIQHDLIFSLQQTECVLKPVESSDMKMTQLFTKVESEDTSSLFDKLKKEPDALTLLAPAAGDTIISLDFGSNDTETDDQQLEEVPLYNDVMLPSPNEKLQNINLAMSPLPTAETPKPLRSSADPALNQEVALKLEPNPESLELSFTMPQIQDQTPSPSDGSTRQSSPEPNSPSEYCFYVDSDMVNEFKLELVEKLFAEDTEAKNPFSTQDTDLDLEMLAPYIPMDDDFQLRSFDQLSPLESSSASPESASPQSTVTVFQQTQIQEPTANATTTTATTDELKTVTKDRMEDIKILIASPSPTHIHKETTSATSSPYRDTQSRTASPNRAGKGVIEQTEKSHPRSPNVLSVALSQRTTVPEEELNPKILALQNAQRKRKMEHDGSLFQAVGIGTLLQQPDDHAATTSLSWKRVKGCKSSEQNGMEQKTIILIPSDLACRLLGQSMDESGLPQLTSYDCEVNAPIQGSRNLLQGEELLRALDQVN
Sequence of Heat shock factor protein 1 (Homo sapiens) (Q00613 whole entry, looked up): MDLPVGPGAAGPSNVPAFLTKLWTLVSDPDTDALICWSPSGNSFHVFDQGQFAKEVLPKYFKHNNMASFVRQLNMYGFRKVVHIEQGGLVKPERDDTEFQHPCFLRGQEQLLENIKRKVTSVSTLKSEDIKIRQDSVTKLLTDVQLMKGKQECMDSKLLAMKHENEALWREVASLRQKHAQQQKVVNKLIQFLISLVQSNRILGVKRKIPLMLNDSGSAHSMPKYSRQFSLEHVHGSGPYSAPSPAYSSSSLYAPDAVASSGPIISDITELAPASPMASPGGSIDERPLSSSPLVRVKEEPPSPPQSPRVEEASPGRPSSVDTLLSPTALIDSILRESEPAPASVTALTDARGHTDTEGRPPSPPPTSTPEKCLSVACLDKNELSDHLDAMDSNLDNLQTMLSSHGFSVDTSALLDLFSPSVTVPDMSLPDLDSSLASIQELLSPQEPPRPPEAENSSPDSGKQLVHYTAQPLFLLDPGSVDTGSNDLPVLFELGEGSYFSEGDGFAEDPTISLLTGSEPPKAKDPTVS

As to `O=C(Nc1ccc2c(c1)Cc1ccccc1-2)C(F)(F)F`, the result in assay [1], in assay [2], in assay [3], in assay [4], in assay [5] and in assay [6] was inactive. In addition, the compound was classed as inactive in [7], in assay [8], in assay [9], in [10], in [13] and in assay [14]. Besides, the call in assay [15], in assay [16], in assay [17] and in assay [18] was inactive. Besides, the AC50 in assay [11] is 27.7 µM (active); in assay [12], 17.5 µM (active).

Take `C=COCCOCCOC=C`: the call in assay [1], in [2], in assay [3], in assay [4], in assay [5] and in [19] was inactive. The result in assay [6], in [8], in assay [9], in assay [10], in assay [11] and in assay [20] was inactive. The call in assay [12], in [13], in assay [14], in assay [15], in assay [16] and in assay [18] was inactive.

`CC1=C(Br)C(=O)C(Br)=C/C1=C(/c1ccccc1S(=O)(=O)O)c1cc(Br)c(O)c(Br)c1C`: the compound was called inactive in assay [1], in [2], in assay [3], in assay [4], in assay [5] and in assay [19]. The call in [6], in assay [8], in assay [9], in [10], in assay [20] and in assay [12] was inactive. Besides, the result in [13], in [14], in assay [15], in assay [16], in [17] and in assay [18] was inactive. In assay [11], the AC50 is 26.2 µM (active).
